# Results published in the supplement of paper PMC6607015.
# Where a name gives a salt, the structure may show the parent alone.
# System: A431
# Experiment: LBPA endosome anti-LBPA integrated intensity (sum per cell), Z-score; higher = more LBPA staining
# Settings: compound concentration in added solution (µM; 5 µl added to 20 µl cells): 10; 18 h
# How it was run: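 After 18 h on 5 µl of 10 µM compound solution in duplicate 384-well imaging plates, HeLa MZ or A431 cells, seeded at 3,500 per well in 20 µl, were fixed with 4% PFA. They were then labelled with 6C4 anti-LBPA antibody, filipin, propidium iodide and CellTracker green, and four 20× fields were recorded per well. Integrated LBPA or filipin intensity per cell, whole-cell or within LBPA endosomes, came from MetaXpress segmentation and was normalised to Z-scores in AcuityXpress.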
row,Compound,LBPA endosome anti-LBPA integrated intensity (z-score)
1,C/C=C(/C(=C/C)c1ccc(O)cc1)c1ccc(O)cc1 [Dienestrol],-0.546
2,Cc1onc(-c2ccccc2Cl)c1C(=O)N[C@@H]1C(=O)N2[C@@H]1SC(C)(C)[C@@H]2C(=O)O [Cloxacillin sodium salt],-0.451
3,Nc1nc2n[nH]nc2c(=O)[nH]1 [Azaguanine-8],-0.399
4,Clc1ccc2c(c1)C(N1CCNCC1)=Nc1ccccc1O2 [Amoxapine],3.32
5,COC(=O)Nc1nc2cc([S+]([O-])c3ccccc3)ccc2[nH]1 (stereo unspecified) [Oxfendazol],-0.637
6,COc1cc([C@@H]2c3cc4c(cc3[C@@H](O[C@@H]3O[C@@H]5CO[C@@H](C)O[C@H]5[C@H](O)[C@H]3O)[C@H]3COC(=O)[C@H]23)OCO4)cc(OC)c1O [Etoposide],-0.699
7,O=c1[nH]cc(F)c(=O)[nH]1 [5-fluorouracil],-0.738
8,CCOC(=O)C1=C[C@]2(CC)CCCN3CCc4c(n1c1ccccc41)[C@@H]32 [Vinpocetine],-0.0891
9,"CC(C)NCC(O)c1cc(O)cc(O)c1 (stereo unspecified) [Metaproterenol sulfate, orciprenaline sulfate]",-0.366
10,CN(Cc1cnc2nc(N)nc(N)c2n1)c1ccc(C(=O)N[C@@H](CCC(=O)O)C(=O)O)cc1 [Methotrexate],-0.383
11,CCN(CC)C(=O)c1ccc(O)c(OC)c1 [Ethamivan],-0.477
12,O=C(O)CCC(=O)c1ccc(-c2ccccc2)cc1 [Fenbufen],-0.493
13,CC(CN(C)C)CN1c2ccccc2Sc2ccccc21 (stereo unspecified) [Trimeprazine tartrate],3.47
14,COc1ccc(C(Cl)=C(c2ccc(OC)cc2)c2ccc(OC)cc2)cc1 [Chlorotrianisene],-0.163
15,CC1=C(/C=C/C(C)=C/C=C/C(C)=C/C(=O)O)C(C)(C)CCC1 [Retinoic acid],-0.177
16,Oc1c(Cl)cc(Cl)c(Cl)c1Cc1c(O)c(Cl)cc(Cl)c1Cl [Hexachlorophene],-0.408

row,Compound,LBPA endosome anti-LBPA integrated intensity (z-score)
1,CC(C)(Oc1ccc(CCNC(=O)c2ccc(Cl)cc2)cc1)C(=O)O [Bezafibrate],-0.429
2,COc1ccc(C(=O)NCc2ccc(OCCN(C)C)cc2)cc1OC [Itopride],-0.646
3,CS(=O)(=O)c1ccc([C@@H](O)[C@@H](CF)NC(=O)C(Cl)Cl)cc1 [Florfenicol],-0.565
4,O=C(O)CNC(=O)C(CS)Cc1ccccc1 (stereo unspecified) [Thiorphan],-0.785
5,CCN(CC)CCOC(=O)C1(c2ccc([N+](=O)[O-])cc2)CCCC1 [Nitrocaramiphen hydrochloride],-0.558
6,CCN(CC)CCNc1ccc(CO)c2sc3ccccc3c(=O)c12 [Hycanthone],5.49
7,C[C@@H]1CCC[C@H](C)N1NC(=O)c1ccc(Cl)c(S(N)(=O)=O)c1 [Clopamide],-0.569
8,O=C(O)c1ccccc1Nc1cccc(C(F)(F)F)c1 [Flufenamic acid],-0.586
9,Cc1cc(C(C)(C)C)cc(C)c1CC1=NCCN1 [Xylometazoline hydrochloride],-0.127
10,COC(=O)Nc1nc2cc(C(=O)c3ccc(F)cc3)ccc2[nH]1 [Flubendazol],-0.354
11,Cc1ccc(-c2ncc(Cl)cc2-c2ccc(S(C)(=O)=O)cc2)cn1 [Etoricoxib],-0.471
12,O=C(CCCCCCC(=O)Nc1ccccc1)NO [Vorinostat],0.0566
13,CCCC1C(=O)N2C(N(C)C)=Nc3ccc(C)cc3N2C1=O (stereo unspecified) [Azapropazone],-0.356
14,O=C(CCCN1CCC(O)(c2ccc(Br)cc2)CC1)c1ccc(F)cc1 [Bromperidol],2.59
15,CN1C(C)(C)CCCC1(C)C [Pempidine tartrate],-0.407
